Results as given in PubChem BioAssay (NCI).
Compounds without any hit were thinned out: in the full panel of roughly 83,000, 20% have a hit.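 Compound tested at a single concentration for 48 hours in 96-well plates; a percent growth value below 10 was scored as active.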 Unmarked numbers belong to inactive results. Calls of active or inactive are those of the source.

How the values were obtained:
Experiment in all cases: NCI-60 one-dose screen, 48 h (100 = growth as untreated, 0 = no growth, -100 = all killed)
Conditions in all cases: 10 µM unless noted
[1] = system: HCT-15 colon
[2] = system: HT29 colon
[3] = system: SNB-75 CNS
[4] = system: SNB-19 CNS
[5] = system: U251 CNS
[6] = system: PC-3 prostate
[7] = system: UACC-62 melanoma
[8] = system: LOX IMVI melanoma
[9] = system: SK-MEL-28 melanoma
[10] = system: SK-MEL-2 melanoma
[11] = system: EKVX NSCLC
[12] = system: SN12C renal
[13] = system: UO-31 renal
[14] = system: TK-10 renal
[15] = system: ACHN renal
[16] = system: CAKI-1 renal
[17] = system: A498 renal
[18] = system: CCRF-CEM leukemia
[19] = system: MOLT-4 leukemia

| Compound | growth [1] | growth [2] | growth [3] | growth [4] | growth [5] | growth [6] | growth [7] | growth [8] | growth [9] | growth [10] | growth [11] | growth [12] | growth [13] | growth [14] | growth [15] | growth [16] | growth [17] | growth [18] | growth [19] |
| --- | --- | --- | --- | --- | --- | --- | --- | --- | --- | --- | --- | --- | --- | --- | --- | --- | --- | --- | --- |
| NNCCc1ccc(NC(=O)CCCc2ccc(/C=C/C(=O)NO)cc2)cc1 | 80.1% | 66.4% | 53% | 58.5% | 22.1% | 53.9% | 43% | 44% | 73.2% | 52.4% | 69.2% | 55.8% | 49.2% | 76.5% | 88.3% | 93.6% | 47% | 16.5% | 12.1% |
| C[n+]1ccccc1/C=C/c1ccc2cccc(O)c2n1 | 106% | 101% | 86.8% | 97% | 100% | 94.7% | 105% | 104% | 95.7% | 103% | 32% | 91.8% | 57.9% | 109% | 102% | 57.3% | 63.9% | 103% | 95.2% |
| O=C(Oc1cccnc1)c1ccsc1Nc1ccnc(C(F)(F)F)c1 | 45.9% | 4.26% (active) | 80.5% | 97.7% | 92.5% | 83.8% | 91.5% | 21.9% | 89.3% | 72.6% | 110% | 55.2% | 91.6% | 94.8% | 107% | 72.7% | 104% | 23.7% | 8.64% (active) |
| COc1ccc(-c2nn(-c3ccc(Cl)cc3)cc2-c2nc3ccccc3[nH]2)cc1 | 103% | 84.5% | 76.6% | 91.9% | 104% | 81.5% | 75.8% | 82.1% | 99.5% | 101% | 85.2% | 85.7% | 44.4% | 91.2% | 89.5% | 92% | 100% | 99.9% | 81.8% |
| C#CC(F)(F)[C@]1(O)CC[C@H]2[C@@H]3CCC4=CC(=O)CCC4=C3[C@@H](c3ccc(C(C)=O)cc3)C[C@@]21C | 89.6% | 1.5% (active) | 73.7% | 95.6% | 75.5% | 37% | 80.2% | 48.9% | 107% | 99.4% | -60.6% (active) | 89.3% | -75% (active) | 114% | 87.8% | -31.9% (active) | 79% | -55.5% (active) | 35.6% |
| c1ccc(Cn2cc(-c3nc4ccccc4s3)c3cccnc32)cc1 | 109% | 100% | 91% | 110% | 100% | 97% | 97.6% | 99.3% | 113% | 102% | 80.5% | 94.5% | 76.7% | 118% | 105% | 92.9% | 104% | 112% | 105% |
| O=S(=O)(Nc1ccc(NS(=O)(=O)c2ccccc2)c(Cl)c1)c1ccccc1 | 110% | 107% | 84.9% | 112% | 105% | 88.7% | 88.8% | 106% | 107% | 91.6% | 106% | 102% | 88.7% | 100% | 105% | 92.4% | 113% | 92% | 79% |
| CCCCCCCCCCCCC[N+](C)(C)Cc1ccccc1 | 64.7% | -62.7% (active) | -52.9% (active) | -60.7% (active) | 7.89% (active) | -23.7% (active) | -83.9% (active) | -88.3% (active) | -57% (active) | -80.2% (active) | 3.49% (active) | -55.7% (active) | 43.6% | -59.5% (active) | 16.8% | 76.5% |  | -14.8% (active) | -10.1% (active) |
| Cc1cc(N2CCOCC2)nc(N[C@@H]2CCC[C@H](Nc3ccnc4cc(Cl)ccc34)C2)n1 | -43.5% (active) | -52.9% (active) | -37.3% (active) | 34.8% | -57.3% (active) | 9.75% (active) | -79.7% (active) | -77.3% (active) | -74.3% (active) | -71.5% (active) | 49.9% | 22.7% | -84.5% (active) | -68.7% (active) | -61.7% (active) |  | 35.1% | -10.4% (active) | 2.9% (active) |
| Nc1n[nH]c2ccc([C@@H]3Nc4ccc5[nH]ncc5c4[C@H]4C5C=CC(C5)[C@@H]34)cc12 (some centres undefined) | 10.8% | 11.5% | -9.96% (active) | 27% | 18% | 13.8% | 37.5% | 9.79% (active) | 54.6% | 46.9% | 37.7% | 34.2% | 44.5% | 67.5% | 24.4% | 35.3% |  | 19.6% | 15.1% |
| O=C(Nc1ccc(Cl)cc1)c1cc2cc(F)ccc2cc1O | 13.1% | 72.5% | 18.7% | 21.3% | 5.79% (active) | 9.4% (active) | 10.9% | 17.8% | 12.1% | 6.39% (active) | 17% | 7.85% (active) | 12.6% | 17.7% | 3.91% (active) | 12% | -43.4% (active) | 15.6% | 7.89% (active) |
| COc1cc(-c2nn(-c3ccc(Br)cc3)cc2C(=O)O)ccc1O | 103% | 101% | 92.2% | 103% | 109% | 97.2% | 109% | 102% | 119% | 83.1% | 87.2% | 109% | 82.4% | 125% | 112% |  | 107% | 90.1% | 78.7% |
| Clc1ccc2c(NCCCCNc3nc(N4CCOCC4)nc4ccccc34)ccnc2c1 | 22.9% | -26.4% (active) | 79% | 14.7% | -59.6% (active) | 38.9% | 99.1% | -66.6% (active) | 119% | 103% | 45.2% | -8.57% (active) | -89.7% (active) | -63.1% (active) | -67.5% (active) |  | 90.4% | -21.7% (active) | 17.6% |
| CCc1nc(N)nc(N)c1C#CC(C)c1ccc(-c2ccncc2)cc1Cl (centres undefined) | 13.3% | 4.74% (active) | -9.88% (active) | 20.9% | 13.8% | 21.6% | 13.2% | 13.9% | 40.4% | 33.3% | 25% | 18.4% | 10.9% | 18.8% | 14.1% |  | 22.7% | 10.9% | 10.2% |
| CC1=C(O)C(=O)C(C(C#N)(C#N)C(C#N)C#N)C1 (centres undefined) | 98.9% | 111% | 81.5% | 108% | 113% | 106% | 97.6% | 96.5% | 114% | 83.9% | 95.3% | 100% | 94.3% | 105% | 106% |  | 97.1% | 112% | 100% |
| CC(=O)c1cc2c(N)c(C(=O)Nc3ccccc3)sc2nc1C | 60.3% | 67.3% | 66.8% | 68.4% | 73.5% | 81% | 31.5% | 85.4% | 78.4% | 33.3% | 70.1% | 90.8% | 90.8% | 76.4% | 91.7% |  | 22% | 84.5% | 85.6% |
| Cc1cc(N2CCSCC2)nc(NC2CCCC(Nc3ccnc4cc(Cl)ccc34)C2)n1 (centres undefined) | -67.8% (active) | -58.7% (active) | -60.1% (active) | 1.4% (active) | -65.7% (active) | -45.7% (active) | -87.8% (active) | -84.8% (active) | -79.9% (active) | -81% (active) | 24.1% | -29% (active) | -94% (active) | -57.9% (active) | -61.9% (active) |  | 22.9% | -20.5% (active) | -9.85% (active) |
